The values below come from PubChem BioAssay AID1508623 (National Center for Advancing Translational Sciences (NCATS), 2021).

Hit rate of the full screen: of about 48,000 compounds, about 450 (0.94%) were called active. Not shown: some 19% with an inconclusive outcome. Calls come from the whole dose curve; as a rule, active = well fitted inhibition curve with a large enough effect; inconclusive = small, poorly fitted or top-dose-only effect; inactive = no such curve, though single readings can be large or run the other way. What follows is part of a selection rich in actives, with near analogues and random picks from the rest. Where a call stands in place of a potency, no number is given.
Potency is the fitted concentration of half-maximal effect.

The assay is described as follows: Primary qHTS for Identification of Small Molecule Inhibitors of Huntingtin Promoter Activity. Note: nearly all actives have a fitted effect of over 50% in size. Conditions: HEK293 HTT promoter firefly luciferase reporter (activity 0% = vehicle and -100% = no light), 24 h; series mostly up to 57.5 µM. The text has this: Assay Provider: Russell L. Margolis M.D.
Department Neurology, Johns Hopkins University School of Medicine, Baltimore, MD
Huntington's Disease (HD) is a neurodegenerative disorder caused by a CAG repeat expansion in exon 1 of huntingtin (HTT). While there are currently no disease-modifying treatments for HD, recent efforts have focused on development of nucleotide-based therapeutics to lower HTT expression. As an alternative to siRNA or oligonucleotide methods, we hypothesized that suppression of HTT expression might be accomplished by small molecules that either (1) directly decrease HTT expression by suppressing HTT promoter activity or (2) indirectly decrease HTT expression by increasing the promoter activity of HTT-AS, the gene antisense to HTT that appears to inhibit expression of HTT.
We developed and employed a high throughput screen for modifiers of HTT and HTT-AS promoter activity using luminescent reporter HEK293 cells; of the 52,041 compounds tested, we identified 898 replicable hits. We used a rigorous stepwise approach to assess compound toxicity and the capacity of the compounds to specifically lower huntingtin protein in 5 different cell lines, including HEK293 cells, HD lymphoblastoid cells, mouse primary neurons, HD iPSCs differentiated into cortical-like neurons, and HD hESCs. We found no compounds which were able to lower huntingtin without lowering cell viability in all assays, though the potential efficacy of a few compounds at non-toxic doses could not be excluded.
SEQUENCE No. (1, 2, 3, etc.); […] (e.g., Cells, Incubation, Reagent, etc.); VALUE and DESCRIPTION.
1; Reagent; 4 uL; 2,500 Hek293 luciferase reporter cells per wells
3; Compound; 23 nL; Control inhibitor / compound library
5; Reagent; 2.5 uL; Firefly Luc reagent; Dual-Glo Luciferase Reporter Assay System (Promega)
6; Time; 10 min; room temperature incubation
7; Detection; Luminescence; FLuc
NOTES (numbers refer to sequence above)
1; High-throughput screening, measuring luminescence from a Hek293 luciferase reporter, was performed in 1,536 well white-walled tissue-culture treated plates. 2,500 cells were plated in 4 µL of Opti-MEM per well using a Multidrop Combi Reagent Dispenser (ThermoFisher).
2; Assay plates were cultured for 24 hours.
3; Control inhibitor (PTC124; final concentration of 50 uM) and compound library (at final concentrations of 460 nM - 57.5 uM) were added to the assay plate using the Kalypsis Pintool Robotic System equipped with 1536 pinheads.
4; Cells were then incubated for 24 hours at 37 degrees C prior to luminescence measurements.
5; In all cases, luminescence was measured using the Dual-Glo Luciferase Reporter Assay System (Promega) following the manufacturer's instructions.
6; Room temperature incubation.
7; Luminescence signal was obtained using the PerkinElmer ViewLux plate reader. Results were normalized to vehicle control (0% activity) and zero RLU (-100% activity).
(In qHTS, concentration-response curves come from the screen itself.)
`O=C(CCCn1c(=O)c2cccn2c2cccnc21)NCc1ccc(F)cc1`: the Potency entry is “inactive”.

As for `CC1CN(C(=O)N2CCC(C(=O)NCc3ccco3)CC2)c2cc(Cl)ccc2O1` (stereo not given), the Potency entry is “inactive”.

With `Cn1c(SCC(=O)N2CCCc3ccccc32)ncc(C(=O)Nc2ccc(F)cc2)c1=O`, the Potency entry was “inactive”.

For the molecule `CCOC(=O)c1c(C)[nH]c(CCC(=O)NCCCN2CCN(c3cccc(Cl)c3)CC2)c1C`, the Potency result is “inactive”.

As for `COc1ccc(S(=O)(=O)N2CCCCC2)cc1C(=O)NC1CCS(=O)(=O)C1` (stereo not given), the Potency entry was “inactive”.

For the molecule `CCOc1ccccc1NC(=O)CN1CCN(S(=O)(=O)c2ccc(Br)cc2)CC1`, the Potency result is “inactive”.

`CCN1CCN(CCCNC(=O)c2cnn(-c3ccc(C)cc3C)c2C2CCN(C(=O)OC(C)(C)C)CC2)CC1`: the Potency result is “inactive”.

Regarding `Cc1ccc(-n2ncc3c(N4CCC(C(N)=O)CC4)ncnc32)cc1`, the Potency is 0.316 µM (active).

`O=S(=O)(c1ccc(Br)cc1)c1nnn2c1nc(N1CCOCC1)c1sccc12`: the Potency result is “inactive”.

Turning to `CCN1CCN(c2ncnc3c2cnn3-c2ccc(C)c(C)c2)CC1`, the Potency result is “inactive”.

For `Cc1ccc(CSc2nc3cccnc3n2Cc2ccc(C(=O)NC3CC3)cc2)cc1`, the Potency entry is “inactive”.

Regarding `CCOc1ccc(NC(=O)C(=O)NCCc2csc3nc(-c4ccccc4F)nn23)cc1`, the Potency result was “inactive”.

Consider `COc1ccc(S(=O)(=O)NCc2cccn2Cc2cccc(C)c2)cc1`, for which the Potency entry was “inactive”.

As for `Cc1nc2nc(SCC(=O)NC3CCC(C)CC3)nn2c(C)c1Cc1ccccc1Cl` (stereo not given), the Potency result was “inactive”.

Consider `CCOC(=O)c1cc2c(=O)n3ccccc3nc2n(CC2CCCO2)c1=NC(=O)c1ccc(C(C)(C)C)cc1` (stereo not given), for which the Potency result was “inactive”.

As for `CC(=O)Nc1cccc(NC(=O)CSc2cn(CC(=O)N3CCCC3)c3ccccc23)c1`, the Potency result is “inactive”.

As for `COc1ccc(-c2noc(CSc3nc4ccc(C)cc4[nH]3)n2)cc1`, the Potency is 28.2 µM (active).

With `CCOC(=O)C1CCN(C(c2ccc(F)cc2)c2sc3nc(-c4ccco4)nn3c2O)CC1` (stereo not given), the Potency entry is “inactive”.

As for `COc1ccccc1CNC(=O)C(=O)NCC(c1cccs1)S(=O)(=O)c1cccs1` (stereo not given), the Potency result is “inactive”.

Regarding `CCOc1ccc(OCC)c(Nc2nc3ccccc3n3nnnc23)c1`, the Potency entry is “inactive”.

Take `CCOC(=O)c1ccccc1NC(=O)CCc1c(C)nc2c(c1C)c(=O)n(C)c(=O)n2C`: the Potency entry was “inactive”.

For `O=C(Nc1cc(C(F)(F)F)ccc1Cl)c1nc2ccccc2nc1N1CCCCC1`, the Potency entry is “inactive”.

`COc1ccc2c(c1)c(=O)c(S(=O)(=O)c1ccc(F)cc1)cn2CC(=O)Nc1ccc(C)cc1C`: the Potency entry was “inactive”.

Consider `COC(=O)c1ccccc1NC(=O)c1cnn(-c2ccc(F)cc2)c1-n1cccc1`, for which the Potency result was “inactive”.

`Cc1ccc(-c2nn(CCC(=O)Nc3ccc(Cl)c(Cl)c3)c(=O)c3ccccc23)cc1`: the Potency result was “inactive”.

As for `CCC(=O)Nc1c(C(=O)N2CCN(c3ccc(F)cc3)CC2)oc2ccccc12`, the Potency entry is “inactive”.

For `COc1ccc(NC(=O)c2ccc3oc(=O)c(S(=O)(=O)c4ccc(F)cc4)cc3c2)c(OC)c1`, the Potency was 11.2 µM (active).

Take `COc1ccccc1NC(=O)c1cc(C2CC2)nc2c1c(C)nn2-c1ccc(C)cc1`: the Potency entry was “inactive”.

With `COc1ccc(NC(=O)c2ccco2)cc1NC(=O)COc1ccc(C)c(C)c1`, the Potency entry is “inactive”.

Consider `Cc1ccc(-n2nnnc2CNC(=O)c2ccccc2C)cc1C`, for which the Potency entry was “inactive”.
